In PubChem BioAssay (NCATS) one finds Potency data, which are given here for 40 molecules.

The structures appear in SMILES notation. Records with an inconclusive call do not appear. Entries that show only a call come without a potency. Calls of active or inactive are those of the source. The call rests on the fitted dose curve; in most records, active means well fitted inhibition curve with a large enough effect; inconclusive means small, poorly fitted or top-dose-only effect, or effect the other way; inactive means flat fitted curve, though single readings scatter.

This experiment can be described thus: qHTS for Inhibitors of Plasmodium falciparum (CP250) proliferation (AID 504320). Conditions: P. falciparum CP250 in erythrocytes, SYBR Green DNA, 72 h; series mostly up to 6.7 µM. The text has this:
Plasmodium falciparum is a virulent malarial parasite that kills 1-2 million people worldwide each year. Malaria not only inflicts tremendous suffering and morbidity on the human population, but has dramatically influenced the course of civilization with profound sociological and economic implications (Shah, S. 2010). Transmitted by mosquitoes, the sporozoite form of the parasite enters the blood stream to infect hepatocytes, where they become merozoites that infect red blood cells (erythrocytes). Within erythrocytes, merozoites begin a […] cycle of growth and division, after which the parasite is released to infect new red blood cells. Gametocytes, which form within erythrocytes as well, circulate in the bloodstream and are ingested by the mosquito, thereby completing the life cycle (see CDC website). To profile malarial lines for differential chemical responses and to identify inhibitors of malarial growth, an assay that measures P. falciparum growth and replication within erythrocytes was employed. This assay uses a DNA binding fluorescent dye (SYBR Green) to detect parasite DNA following cell lysis. Because mature erythrocytes lack DNA, only Plasmodium-derived DNA is detected. The P. falciparum line cp250, derived from a malarial isolate from Cambodia, (Mu, J., et al. 2010) was added to the panel of lines, Dd2, HB3, 7G8 and GB4 in this study. Laboratory of Assay Development and Screening Technology [ADST] and NIH Chemical Genomics Center [NCGC] Boston University, Chemistry Department, Center for Chemical Methodology and Library Development [CMLD-BU] NIH National Institute of Allergy and Infectious Diseases [NIAID]
ADST Assay Protocol Summary: The 1536-well SYBR Green viability assay was based on the method of Bennett et al (2004) and described previously in 1536-well format (Yuan J., et al. 2009). For screening 3 ul culture medium was dispensed into 1536 well black clear bottom plates (Aurora Biotechnologies) using a Multidrop Combi (Thermo Fisher Scientific Inc.), 23 nL compounds in DMSO were added by a pin transfer (Cleveland, P.H. and Koutz, P.J, 2005) using a pin tool-based delivery system (Kalypsys), and 5 ul of erythrocytes infected with P. falciparum one of five lines (cp250, Dd2, HB3, 7G8 or GB4, 0.3% parasitemia, 2.5% hematocrit final concentration) were added. The plates were incubated at 37C in a humidified incubator in 5% CO2 for 72 h, and 2 ul lysis buffer (20 mM Tris HCl, 10 mM EDTA, 0.16% saponin, 1.6% triton X, 10X SYBR Green I (supplied as 10,000X final concentration by Invitrogen) was added to each well. The plates were mixed for 25 sec with gentle shaking and incubated overnight at room temperature in the dark. The following morning, fluorescence intensity at 485(14) nm excitation and 535(25) nm emission wavelengths was measured on an EnVision (Perkin Elmer) plate reader. Plate reads were normalized relative to the control inhibitor (0.29 uM artemisinin) and vehicle (DMSO) wells present on each plate and then corrected by an algorithm using vehicle-only control plates at the beginning and end of the compound plate stack. References Shah, S. (2010). The Fever: how malaria has ruled humankind for 500,000 years. New York, Sarah Crichton Books. CDC web site, http://www.cdc.gov/malaria/about/biology/index.html Mu, J., Myers, R.A., Jiang, H., Liu, S., Ricklefs, S., Waisberg, M., Chotivanich, K., Wilairatana, P., Krudsood, S., White, N.J., et Plasmodium falciparum genome-wide scans for positive selection, recombination hot spots and resistance to antimalarial drugs Nature Genetics 2010, 42, pp 268-271 Bennett TN, Paguio, M., Gligorijevic, B., Seudieu, C., Kosar, A. D., Davidson, E., and Roepe, P. D. Novel, rapid, and inexpensive cell-based quantification of antimalarial drug efficacy Antimicrobial Agents Chemother. 2004, 48(5): pp 1807-10 Yuan J, Johnson RL, Huang RL, Wichterman J, Jiang HY, Hayton K, Fidock DA, Wellems TE, Inglese J, Austin CP, Su XZ. […]
For the molecule `COC1=C[C@H](C(=O)NCCOC(C)=O)[C@@]2(C)Cc3ccccc3[C@@H]2CC1=O`, the Potency result was “inactive”.

Consider `CCCCC1=CC2=C(c3ccco3)C(=O)C(C)(OC(=O)c3ccc(OC)cc3)C(=O)C2=CN1CCCOC(C)C` (stereo not given), for which the Potency result was “inactive”.

Consider `CC(=O)OC[C@H]1O[C@H](CCON=C(C)CCN2CCc3nc(-c4ccccc4)c(-c4ccccc4)cc3C2)C=C[C@H]1OC(C)=O`, for which the Potency result is “inactive”. For `COC(=O)C1=C[C@@]2(c3ccc(OC)cc3[C@@H](OC)[C@@H]2C)[C@@H]2C=C[C@@H]1C2`, the Potency result was “inactive”. With `CCN1C(=NCc2cccc(C(F)(F)F)c2)NC(c2cccs2)C(C(=O)OC)=C1C` (stereo not given), the Potency result is “inactive”.

With `CCC=CCCC(OC(=O)c1ccc(Br)cc1)C1=CCCCC1=O` (stereo not given), the Potency entry was “inactive”.

With `O=C1CCC=C1C(O)CCc1ccccc1` (stereo not given), the Potency entry is “inactive”. For the molecule `C#CCN1C(=O)CC[C@@]23C1=NC(C(=O)OC)=C(C(=O)OC)[C@@H]2N(Cc1ccccc1)c1ccccc13`, the Potency result is “inactive”.

Consider `CC1(C)CC(=O)C2=C(C1)O[C@@]1(c3ccsc3)Cc3cc(C#N)ccc3[C@H]2O1`, for which the Potency result is “inactive”. For `CC1(OC(=O)c2cnc3ccccc3n2)C(=O)C=C2C=C(C3CC3)OC=C2C1=O` (stereo not given), the Potency result is “inactive”. For the molecule `C=C(CO[C@@H]1C=C[C@@H](c2ccccc2)O[C@@H]1CO)c1ccccc1`, the Potency entry was “inactive”. With `CCCCCCCC1=CC2=CC(=O)C(C)(OC(C)=O)C(=O)C2=CN1CCc1ccccc1` (stereo not given), the Potency result was “inactive”. In the case of `COC(=O)CC=C[C@@H](C)[C@H](NC(=O)OC)c1ccccc1Br`, the Potency result was “inactive”. As for `C=CCN1c2ccccc2[C@]23CCC(=O)N(CC(=O)OC)C2=NC(C(=O)OC)=C(C(=O)OC)[C@H]13`, the Potency entry was “inactive”.

As for `CC(C)[C@@H](OCc1ccccc1)[C@H](C)C=NOC[C@@H](C)[C@H](OCc1ccccc1)C(C)C`, the Potency result was “inactive”. For `COC1=C[C@H](C(=O)NC2CCN(Cc3ccccc3)CC2)[C@@]2(C)Cc3ccccc3[C@@H]2CC1=O`, the Potency entry was “inactive”. In the case of `C=CC[C@@H]1C=C(C(=O)OC)N(C(=O)C(F)(F)F)[C@@H](c2ccccc2Br)[C@@H]1C`, the Potency result is “inactive”. As to `C=C(C)CCN1C(=O)NC(c2cccc(C(F)(F)F)c2)C(C(=O)OC)=C1C` (stereo not given), the Potency result is “inactive”. As to `Cc1ccc(C(O)C2=CCCC2=O)cc1` (stereo not given), the Potency entry was “inactive”.

For the molecule `CCCCC1=CC2=C(c3ccco3)C(=O)C(C)(OC(=O)c3ccc(OC)cc3)C(=O)C2=CN1CCc1ccccn1` (stereo not given), the Potency result is “inactive”. As to `COC(=O)C12CC3(CCC4C5C(C(OCc6ccccc6)C41)C52)OCCO3` (stereo not given), the Potency entry is “inactive”. Then `C=CCOC(=O)N[C@@H](c1ccccc1)[C@@H](C)[N+](=O)[O-]`, with “inactive”; and `CO[C@@H]1c2cc(F)ccc2C(=CCCOC(=O)CC=Cc2ccccc2)[C@H]1C`, with “inactive”. As to `COc1ccc(C(=O)[C@]2(C)C=C(c3ccc(OC)cc3)[C@H](C)C2)cc1`, the Potency result was “inactive”. Consider `C[C@@H]1CC2CCCC2[C@]2(O1)C(=O)Nc1ccccc12` (stereo not given in full), for which the Potency result is “inactive”. Regarding `COC1=C[C@H](C(=O)NC2CCN(Cc3ccccc3)CC2)C(C)C(c2ccccc2)CC1=O` (stereo not given in full), the Potency entry is “inactive”. Then `CC1=C[C@@H](COc2ccccc2)O[C@@]2(C1)C(=O)N(Cc1ccccc1)c1ccccc12`, with “inactive”. Take `COC1=C[C@H](C(=O)N[C@H]2CCCC[C@H]2NC(C)=O)[C@@]2(C)Cc3ccccc3[C@@H]2CC1=O`: the Potency entry is “inactive”.

As to `CC(CCC(=O)OC[C@H]1O[C@H](C#Cc2ccccc2)C=C[C@H]1Oc1ccc(C)cc1)=NOC[C@@H](O)[C@H]1O[C@@H]2OC(C)(C)O[C@H]2[C@@H]1O`, the Potency entry was “inactive”. As for `COC[C@H]1O[C@@H](c2c(OC)cc(OC)cc2OC)[C@H](OC)[C@@H](OC)[C@H]1OC`, the Potency result is “inactive”. For the molecule `COC(=O)[C@H]1C[C@@]2(CC=C(C)C)C(=O)[C@@](CC=C(C)C)(C(=O)C(C(=O)c3ccccc3)=C2OC)C1(C)C`, the Potency entry was “inactive”. As to `C=CCOC(=O)N[C@@H](Cc1ccccc1)C(C(=O)OC)=C(C)NCc1ccccc1`, the Potency result was “inactive”.

With `COCCN1C(=O)NC(c2cccc(C(F)(F)F)c2)C(C(C)=O)=C1C` (stereo not given), the Potency result was “inactive”.

As for `COC(=O)N1C(c2ccccc2)=Cc2ccccc2C1CC(C)=O` (stereo not given), the Potency entry is “inactive”.

For `CC=CCCN1C=C(C(=O)OCC)C(c2ccccc2)NC1=O` (stereo not given), the Potency result was “inactive”. With `CCN1C(=NCCc2c[nH]c3ccccc23)NC(c2ccccc2)C(C(=O)OC)=C1C` (stereo not given), the Potency result was “inactive”. Then `C=C(C)CCN1C(=O)NC(c2ccccc2)C(C(C)=O)=C1C` (stereo not given), with “inactive”; and `COc1ccc(COC(=O)NN=C2C[C@@H](O)[C@@H](O)[C@@H]3[C@H]4C(=O)N(C[C@@H]5CCCO5)C(=O)[C@@H]4CC[C@@H]23)cc1`, with “inactive”; and `CCCCC1=CC2=C(c3ccco3)C(=O)C(C)(OC(=O)c3ccc(OC)cc3)C(=O)C2=CN1C1CCCCC1` (stereo not given), with “inactive”. `CC1(OC(=O)C2CCCC2)C(=O)C=C2C=C3CCCN3C=C2C1=O` (stereo not given): the Potency entry was “inactive”.
